From PubChem BioAssay
IL1B secr inh: blocks inflammasome-driven IL-1 beta release; THP-1 LPS/ATP IL-1B secretion, AlphaLISA, 16 h; hits give low values; activity change, % at 57.5 µM; 360,000 tested, 4.7% active; AID 743279; in the data active means activity change below about -50%; inconclusive means mostly about -30% to -49%
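Secreted IL-1B measured by AlphaLISA bead assay after 16 h compound exposure of THP-1 cells; compounds (final up to 57.5 uM) added 1 h before LPS (250 ng/mL) and ATP (1.25 mM) stimulation; lower signal means less secretion.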
TDP1 cell noCPT: qHTS for Inhibitors of human tyrosyl-DNA phosphodiesterase 1 (TDP1): qHTS in cells in absence of CPT; DT40 Tdp1-/- hTDP1 cells, no CPT, ATP luminescence, 48 h; Potency, µM (highest dose often 46.2 µM), inactives show at the top dose activity change, negative = growth inhibition, actives largely listed as inhibitors; 420,000 tested, 15% active; AID 686978, 2013; further: potency means the concentration at half of the fitted maximal effect; nearly all actives have a fitted effect of over 55% in size
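No-CPT arm: Tdp1-/-;hTDP1 DT40 cells (400/well) plus compounds, incubated ≥48 hr at 37 °C. Readout CellTiter-Glo luminescence.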
DT40 TDP1 CPT: DT40-hTDP1 cell growth loss with CPT; chicken DT40 Tdp1-/-;hTDP1 cells + 20 nM CPT, ATP luminescence, 48 h; 420,000 tested, 12% active; Potency, µM (doses to about 46.2 µM), without a hit: at the top dose activity change, negative = growth inhibition, hits mostly inhibitors; AID 686979; further: potency means the concentration at half of the fitted maximal effect; nearly all actives have a fitted effect of over 55% in size
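Cell growth measured by CellTiter-Glo luminescence after a minimum 48 h, 37 C compound exposure with 20 nM CPT in Tdp1-knockout DT40 cells stably expressing hTDP1, seeded 400/well; qHTS titration format.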
HT1080 IDH1KD tx: kills HT-1080 cells with IDH1 knockdown; 360,000 tested, 2% active; HT-1080 IDH1 knockdown viability, ATP luminescence, 48 h; AID 686971; Potency, µM (top dose mostly 46.1 µM), for inactives: at the highest dose activity, negative = toxicity, usual class: cytotoxic;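 further: potency means the concentration at half of the fitted maximal effect; 0% = DMSO wells and -100% = cell-free medium wells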
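CellTiter-Glo luminescence after 48 h compound exposure at 37 degrees C of IDH1-knockdown HT-1080 cells in 5% FBS RPMI. %Activity scaled between DMSO wells and cell-free media wells, with curves fitted and assigned curve classes.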
HT1080NT lethal: kills 2HG-producing HT-1080-NT fibrosarcoma cells; 360,000 tested, 1.6% active; Potency, µM (titrated, usually from 46.1 µM), inactives show at the highest dose activity, negative = less viability, hits mostly cytotoxic; HT-1080-NT fibrosarcoma viability, CellTiter-Glo ATP luminescence, 48 h;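 further: NT is the 2HG producing partner of a matched IDH1 knockdown line; potency means the concentration at half of the fitted maximal effect; 0% = DMSO-treated cells and -100% = media-only wells without cells; nearly all actives have a fitted effect of over 55% in size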
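Read-out is CellTiter-Glo luminescence after 10 minutes at room temperature, following 48 hours' compound treatment of HT-1080-NT cells (750 cells/well, RPMI, 5% FBS, 37 degrees C).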
An asterisk follows results filed as active; i = inactive; u = inconclusive; x = no result given; [ ] = another dose, or the depositor's remark. Shown are actives, neighbours in structure and some others; about 19% of the full set was active somewhere. Unless noted, the call rests on the fitted dose curve; in most records, active means well fitted curve in the direction sought with a large enough effect; inconclusive means small, poorly fitted or top-dose-only effect, or another doubt; inactive means no such curve, though single readings can be large; an effect the other way counts as inactive or inconclusive. Unless noted, on the % scale 0 is the no-effect control and ±100 the full control effect.

SMILES | IL1B secr inh | TDP1 cell noCPT | DT40 TDP1 CPT | HT1080 IDH1KD tx | HT1080NT lethal
Cn1c(=O)c(C(=O)NNC(=O)c2ccc(Br)cc2)c(O)c2ccccc21 | 24 | 18µM* | u | 15µM* | 21µM*
OCc1cccc(-c2csc(C(O)(c3ccccc3)C(F)(F)F)n2)c1 (stereo unspecified) | 37 | u | u | u | -25%
CC(C)n1c(O)c(N=NC(=O)Cn2ccc(C(F)(F)F)n2)c2ccccc21 | 0 | 8.2µM* | u | 11% | -2%
Cc1ccc(Cn2c(C(=O)O)c(CNC3CCCCC3)c3ccc(C)cc32)cc1 | x | -15% | u | x | x
NC(C(=O)O)C1ON=C(Cl)C1O (stereo unspecified) | 56 | 5.8µM* | 5.8µM* | u | 21µM*
Cc1nc(NC(C)c2ccccc2)c2oc3ccccc3c2n1 (stereo unspecified) | -6 | 10µM* | 21µM* | u | -15%
COc1ccccc1N/C(=N/S(=O)(=O)c1ccc(C)cc1)c1ccc(Cl)cc1 | -25 | u | 16µM* | -6% | -2%
C=CCn1c(=O)c(C(=O)NC(C)c2ccccc2)c(O)c2ccccc21 (stereo unspecified) | 20 | -21% | u | -5% | -1%
COc1cc2c(cc1OC)C(C)N(C(=O)c1c(C)noc1C)CC2 (stereo unspecified) | 4 | 13µM* | u | u | -25%
COc1ccc(C(=O)Nc2nc(-c3cccs3)cs2)cc1 | -72* | u | u | 5% | 5%
CC(C)c1ccccc1NCC(=O)N1CCN(Cc2ccccc2)CC1 | -11 | u | u | -1% | 1%
CC(=O)Nc1ccc(NC(=O)CSc2ccc(-c3sc(C)nc3C)nn2)cc1 | i | u | -22% | 15% | 0%
COc1ccccc1NCC(=O)N/N=C(\C)c1cccs1 | -18 | u | u | 3% | 2%
O=C(Nc1ccc(F)cc1)c1nc[nH]c1C(=O)Nc1ccccc1[N+](=O)[O-] | 10 | 1.3µM* | u | 10% | 8%
Clc1ccccc1C1Nc2cccc3cccc(c23)N1 | 2 | u | u | -2% | -3%
CS(=O)(=O)N(Cc1ccc(Cl)cc1)c1ccc(C(=O)N2CCN(c3ccccc3)CC2)cc1 | -51* | u | u | -14% | -17%
Cc1cc(C)n(C(=O)CSc2nnc(SCC(=O)n3nc(C)cc3C)s2)n1 | 23 | -5% | -2% | 16% | 12%
CCOc1ccc(NC(=S)NC(=O)c2cncc(Br)c2)cc1 | x | -12% | 5% | 25% | 11%
COc1ccc2nc(NC(=O)c3cccc(OCc4c(C)noc4C)c3)sc2c1 | -26 | 2.9µM* | 3.3µM* | u | u
CCC(C)C(NC(=O)c1ccc(Cl)cc1)C(=O)O (stereo unspecified) | -1 | -11% | -6% | 14% | 14%
Cc1ccc(C)c(NC(=O)CN(C)C(=O)C2COc3ccccc3O2)c1 (stereo unspecified) | 11 | 33% | -16% | -2% | -8%[9.24 µM]
CCOc1ccc(CNc2ccc3c(c2)ncn3C(C)(C)C)cc1 | 2 | 21µM* | u | -4% | -1%
COc1ccccc1C(=O)COC(=O)CCNS(=O)(=O)c1ccc(C)c(C)c1 | 7 | -5% | -4% | -1% | 2%
Clc1cccc(CNc2ccn3nc(-c4ccccc4Cl)cc3n2)c1 | -73* | u | u | u | u
Cc1ccc(NC(=O)C(C)N2CCN(C)CC2)cc1S(=O)(=O)N1CCOCC1 (stereo unspecified) | 7 | 9% | -2% | 0% | 6%
